Test system: Vero E6 infected with SARS-CoV-2
Assay: inhibition of SARS-CoV-2 cytopathic effect; higher = more antiviral protection, active = above 15
Conditions: 48 h

Measured: inhibition of SARS-CoV-2 cytopathic effect

CCC[S+]([O-])c1ccc2[nH]c(NC(=O)OC)nc2c1 (stereo not given) [albendazole-oxide]
inactive: 1 nM 3.02% | 8.33 nM 2.02% | 100 nM 0.87% | 833.33 nM 1.7% | 10000 nM 0.07%

CN(C)CCOC(c1ccc(Cl)cc1)c1ccccn1 (stereo not given) [carbinoxamine]
inactive: 1 nM 1.68% | 8.33 nM 1.53% | 100 nM 1.23% | 833.33 nM 1.37% | 10000 nM -1.45%

NC(=O)c1ccc[n+]([C@@H]2O[C@H](COP(=O)([O-])OP(=O)(O)OC[C@H]3O[C@@H](n4cnc5c(N)ncnc54)[C@H](O)[C@@H]3O)[C@@H](O)[C@H]2O)c1 [nadide]
inactive: 1 nM -2.68% | 8.33 nM -2.65% | 100 nM -0.81% | 833.33 nM -0.61% | 10000 nM -0.54%

CN(C)C(=O)C(=O)c1cn(C)c2cc(Cl)c(C(=O)N3CCC(Cc4ccc(F)cc4)CC3)cc12
inactive: 1 nM 2.15% | 8.33 nM -1.11% | 100 nM -2.84% | 833.33 nM -2.05% | 10000 nM 6.33%

O=C(C1CCCCC1)N1CC(=O)N2CCc3ccccc3C2C1 (stereo not given) [praziquantel]
inactive: 1 nM -1.8% | 8.33 nM 0.08% | 100 nM 1.39% | 833.33 nM 2.67% | 10000 nM 0.6%

CN1CCC(NC(=O)c2cc(-c3c(O)cc(O)cc3Oc3ccc([N+](=O)[O-])cc3)on2)CC1
inactive: 1 nM 0.32% | 8.33 nM 0.21% | 100 nM 3.95% | 833.33 nM -1.5% | 10000 nM -5.98%

Nc1nc(Nc2ccc(S(N)(=O)=O)cc2)nn1C(=O)c1c(F)cccc1F
inactive: 1 nM 2.48% | 8.33 nM 1.33% | 100 nM 0.15% | 833.33 nM -0.22% | 10000 nM 10.8%

CO/N=C(\C(=O)N[C@@H]1C(=O)N2C(C(=O)O)=C(COC(N)=O)CS[C@H]12)c1ccco1
inactive: 1 nM -0.51% | 8.33 nM 1.54% | 100 nM 0.59% | 833.33 nM 0.24% | 10000 nM -0.24%

CCS(=O)(=O)N(C)[C@H]1c2cc(C#N)ccc2OC(C)(C)[C@@H]1O [chromanol-293B-(-)-[3R,4S]]
inactive: 1 nM 0.15% | 8.33 nM -2.19% | 100 nM 0.8% | 833.33 nM 1.12% | 10000 nM -1.64%

COc1cccc(CCc2ccccc2OCC[C@@H]2C[C@@H](O)CN2C)c1
inactive: 1 nM 2.39% | 8.33 nM 4.9% | 100 nM 14.7% | 833.33 nM -9.02% | 10000 nM -0.59%

N#CN1CCCC1 [pyrrolidine-1-carbonitrile]
inactive: 1 nM 3.76% | 8.33 nM 2.93% | 100 nM -2% | 833.33 nM 1.38% | 10000 nM 2.45%

COc1cc(OCc2cccc(-c3ccccc3)c2C)cc(OC)c1CN1CCCC[C@H]1C(=O)O [PD1-PDL-inhibitor-1]
inactive: 1 nM -2.92% | 8.33 nM 1.37% | 100 nM 5.72% | 833.33 nM 0.14% | 10000 nM 0.4%

Cc1[nH]c2ccccc2c1CCNCc1ccc(/C=C/C(=O)NO)cc1 [panobinostat]
inactive: 1 nM -1% | 8.33 nM -0.99% | 100 nM -7.01% | 833.33 nM -13.3% | 10000 nM -14.4%

OC[C@H]1O[C@H]([S-])[C@H](O)[C@@H](O)[C@@H]1O.[Au+] [aurothioglucose]
inactive: 1 nM 0.67% | 8.33 nM -0.7% | 100 nM -0.3% | 833.33 nM 0.93% | 10000 nM 0.69%

CNC(=N)NCCC[C@H](N)C(=O)O [targinine]
inactive: 1 nM -1.27% | 8.33 nM 4.65% | 100 nM 8.19% | 833.33 nM 0.16% | 10000 nM 3.97%

[NH-]c1c[n+](N2CCOCC2)no1 [linsidomine]
inactive: 1 nM 0.45% | 8.33 nM 3.55% | 100 nM 0.57% | 833.33 nM -0.32% | 10000 nM 1.99%

Cc1ccc2c(Cl)cc(Cl)c(O)c2n1 [chlorquinaldol]
inactive: 1 nM -1.39% | 8.33 nM -0.32% | 100 nM -1.09% | 833.33 nM -1.86% | 10000 nM 0.43%

O=C(CCCN1CC=C(n2c(=O)[nH]c3ccccc32)CC1)c1ccc(F)cc1 [droperidol]
inactive: 1 nM -0.89% | 8.33 nM 3.34% | 100 nM 0.3% | 833.33 nM -0.44% | 10000 nM -2%
